Experimental data reported in PubChem BioAssay (NCI).
This is part of a sample that, as a whole, favours compounds with a hit. Of some 83,000 tested, about 20% had one in any assay.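 Compound tested at a single concentration for 48 hours in 96-well plates; a percent growth value below 10 was scored as active.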 A number with no mark means an inactive call. Active and inactive are the calls of the source.

Assays:
Assay in all cases: NCI-60 one-dose screen, 48 h (100 = growth as untreated, 0 = no growth, -100 = all killed)
Conditions in all cases: 10 µM unless noted
[1] = tested on: SK-MEL-2 melanoma
[2] = tested on: SN12C renal
[3] = tested on: UO-31 renal
[4] = tested on: ACHN renal
[5] = tested on: CAKI-1 renal
[6] = tested on: A498 renal
[7] = tested on: CCRF-CEM leukemia
[8] = tested on: MOLT-4 leukemia
[9] = tested on: SR leukemia
[10] = tested on: RPMI-8226 leukemia
[11] = tested on: OVCAR-8 ovarian
[12] = tested on: OVCAR-5 ovarian
[13] = tested on: OVCAR-4 ovarian
[14] = tested on: SK-OV-3 ovarian
[15] = tested on: IGROV1 ovarian
[16] = tested on: OVCAR-3 ovarian
[17] = tested on: HS 578T breast
[18] = tested on: NCI/ADR-RES ovarian
[19] = tested on: TK-10 renal
[20] = tested on: EKVX NSCLC

Row | SMILES | growth [1] | growth [2] | growth [3] | growth [4] | growth [5] | growth [6] | growth [7] | growth [8] | growth [9] | growth [10] | growth [11] | growth [12] | growth [13] | growth [14] | growth [15] | growth [16] | growth [17] | growth [18] | growth [19] | growth [20]
1 | CCC[CH2][Sn]1([CH2]CCC)[O]C2C(CO)OC(n3ccc(N)nc3=O)C2[O]1 (configuration not stated) | -91.9% (active) | -52.6% (active) | -78.2% (active) | -83.9% (active) | -82.7% (active) | -94.5% (active) | -30.7% (active) | -26.6% (active) | -30.5% (active) | -28.7% (active) | -44.7% (active) | -41.9% (active) | -53% (active) | 28.2% | -23% (active) | -90.8% (active) | -12.4% (active) | 24.8% |  | 
2 | Oc1ccccc1N=Cc1ccccc1 | 82.4% | 81.7% | 67.4% | 85.1% | 97.7% | 97.7% | 86.6% | 81.2% | 79.2% | 62.9% | 84% | 104% | 107% | 104% | 94.5% | 76.2% | 108% | 84.6% | 122% | 
3 | CN(C)c1ccc(/C=C/c2cc[n+](C)c(/C=C/c3ccc(N(C)C)cc3)c2)cc1 |  | 13.5% | -11.4% (active) | 14.6% | -4.63% (active) | -10.3% (active) | 6.95% (active) | -26.5% (active) | -34.3% (active) | -26.4% (active) | 5.17% (active) | 21.9% | 19.9% | 7.83% (active) | 11% | 20.5% | 32.9% | 58.8% | 0.183% (active) | 
4 | CCC(C)(O)Cc1ccc(Cl)cc1 (configuration not stated) |  | 103% | 94.2% | 111% | 101% | 89.5% | 105% | 98.4% | 101% | 105% | 108% | 111% | 103% | 103% |  | 114% | 108% | 111% | 97.6% | 111%
5 | c1csc(-c2[nH]nc3c2CCc2ccccc2-3)c1 |  | 93.5% | 53.8% | 82.3% | 79% | 77.7% | 98.1% | 69.6% | 105% | 81.3% | 99.1% | 24.1% | 48.5% | 98.1% | 67.2% | 28.1% | 90% | 98.7% | 27.8% | 
6 | CN(C)c1ccc(/C=C/c2nccc3ccccc23)cc1 |  | 75.6% | 58.4% | 87.1% | 73.6% |  |  | 99.9% |  | 72% | 87.9% | 89.4% | 103% | 99.2% | 78.5% | 81.6% | 94.1% | 78.4% | 88.2% | 
7 | C=C(C(N)=O)C(N)C(=O)O (configuration not stated) |  | 108% | 97.6% | 108% | 116% | 113% |  |  | 83.4% | 104% | 108% | 113% | 115% | 112% | 99.8% | 105% | 114% | 112% | 109% | 
8 | Cc1ccc2cccc(OC(=O)Nc3cccc(C(F)(F)F)c3)c2n1 |  | 61.5% | 35.8% | 36.4% | 35.4% | 66.3% |  | 40.4% | 36.9% |  | 53.5% | 83.7% | 73% | 108% | 58.2% | 32.3% | 100% | 58.9% | 83% | 
9 | O=C1C=C(Cl)C(=O)c2ccccc21 |  | 101% | 60.8% | 38% | 90.6% | 118% | 53.3% | 37.4% | 94.7% | 84.7% | 91.6% | 113% | 92.5% | 94.7% | 92.3% | 89.8% | 111% | 102% | 152% | 
10 | O=C(c1ccccc1)C(O)C(Br)(CBr)c1ccccc1 (configuration not stated) |  | 91.6% | 96.3% | 93.2% | 102% |  | 50% | 75.1% | 59.3% | 73.6% | 93.2% | 99.6% | 90.8% | 114% | 90.9% |  |  | 91.6% | 87.6% | 108%
